This is an account of results in PubChem BioAssay AID651821 (The Scripps Research Institute Molecular Screening Center, 2012).

In all, about 370,000 compounds went through this assay and about 4,700 (1.3%) were called active.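 The calls were made as follows: active = inhibition above the plate cutoff, the mean of all test compounds on that plate plus 3 SD (cut at about 35% in these data); inactive = the rest.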 Many of the other results were omitted from the sample, so actives are more common in it than they were.

The assay can be described thus: small molecules binding CAG repeat RNA – biochemical, fluorescence, primary screen (AID 651821).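 Also: 0% = DMSO alone and 100% = 100 µM mitoxantrone as full dye displacement; higher means more dye released from RNA so lower well fluorescence.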 The conditions noted are these: r(CAG) RNA repeat, TO-PRO-1 dye displacement fluorescence; at 3 µM; active compounds read high.
The inhibition is the relative decrease from the control value, in per cent. With `C=CCOc1cccc(C2C(C(=O)c3ccc(C)o3)=C(O)C(=O)N2c2nnc(C)s2)c1` (stereo unspecified), the inhibition is 6.27% (inactive).

With `Cc1ccc(-c2csc(C(C#N)=C(O)CN3CCN(C(=O)c4ccco4)CC3)n2)cc1`, the inhibition was 42.8% (active).

As to `CCOc1ccc(C(=O)Nc2cccc(SC)c2)cc1`, the inhibition was -4.59% (inactive).

With `CCCCCC(O)c1cccc(OCc2ccc3ccccc3n2)c1` (stereo unspecified), the inhibition is 1.42% (inactive).

With `CCOC(=O)c1c(-c2ccc(-c3ccccc3)cc2)csc1NC(=O)CCC(=O)O`, the inhibition was 43.3% (active).

For `CC(=O)c1ccc(S(=O)(=O)NCC2CCN(C(=O)C(=O)c3cccs3)CC2)cc1`, the inhibition is 2.35% (inactive).

Consider `COC(=O)c1ccc(CSc2nnc(NC(C)C)s2)cc1`, for which the inhibition is -4.56% (inactive).

In the case of `Cc1oc2cc([N+](=O)[O-])c(O)c([N+](=O)[O-])c2c1C(=O)c1ccc(Br)cc1`, the inhibition was 67.6% (active).

`Cc1cc(NCCc2c[nH]c3ccccc23)ccc1Oc1cccnc1`: the inhibition is 7.17% (inactive).

With `Cc1cc(C)cc(OCC(=O)Nc2ccc(N3CCOCC3)cc2N2CCOCC2)c1`, the inhibition is -4.13% (inactive).

As for `COC(=O)Nc1ccc(S(=O)(=O)Nc2cc(OC)nc(OC)n2)cc1`, the inhibition is 1.9% (inactive).

In the case of `O=C(CSCc1ccc([N+](=O)[O-])cc1)Nc1cccc(C(=O)Nc2ccccc2C(=O)O)c1`, the inhibition is 67.2% (active).

For the compound `O=C1NC(=O)C2C1C(c1ccc([N+](=O)[O-])cc1)=NN2Cc1ccccc1` (stereo unspecified), the inhibition is 10.9% (inactive).

For the compound `C=CCN1C(=O)[C@@H](CC(=O)NCCCCc2ccccc2)[C@]2(C(=O)OCC)CCCCC/C=C/12`, the inhibition was 3.6% (inactive).

Regarding `CCCCCNC(=O)C(c1ccc(OC)cc1)n1c(=O)c(-c2ccccc2)nc2ccccc21` (stereo unspecified), the inhibition was 7.62% (inactive).

Consider `CCOC(=O)c1ccccc1N1C(=O)C2Sc3[nH]c(=O)sc3C(/C=C/c3ccccc3)C2C1=O` (stereo unspecified), for which the inhibition is 54% (active).

For the compound `CCN(CC)S(=O)(=O)c1ccc(Cl)c(C(=O)NC(C)C(c2cccs2)N2CCCC2)c1` (stereo unspecified), the inhibition is -3.47% (inactive).

For `COc1cccc(N2CCN(CC(=O)N(C)Cc3ccc(F)cc3)CC2)c1`, the inhibition is -1.77% (inactive).

On to `O=C(Nc1nonc1-c1ccc(Cl)cc1)c1ccco1`, for which the inhibition is -0.35% (inactive).

As to `O=S(=O)(c1ccccc1)N1CCC(c2nc3ccccc3o2)CC1`, the inhibition was 0.56% (inactive).

In the case of `COc1ccc(-c2ccccc2C2Cc3nnccc3CN2C(=O)Nc2ccccc2)cc1` (stereo unspecified), the inhibition is 8.81% (inactive).

Consider `Cc1cc(C(=O)OCC(=O)Nc2nccs2)c2ccccc2n1`, for which the inhibition is 6.91% (inactive).

For `COc1ccc(Cc2nnc(SCC(=O)Nc3ccc(C)c(Cl)c3)[nH]c2=O)cc1`, the inhibition is 70.4% (active).

Take `CC1CCCCN1S(=O)(=O)c1ccc(S(=O)(=O)N(CC(=O)Nc2ccccc2)Cc2cccs2)cc1` (stereo unspecified): the inhibition was 2.51% (inactive).

Turning to `Cc1ccccc1S(=O)(=O)N1[C@@H](c2cccc(Cl)c2)C(C(=O)OC(C)(C)C)=CC[C@H]1c1ccc(Cl)cc1`, the inhibition is 3.52% (inactive).

For `O=C(/C=C/c1cn(-c2ccccc2)nc1-c1ccc2c(c1)OCCO2)NCCCN1CCOCC1`, the inhibition is -0.21% (inactive).

As for `Cc1ccc(Nc2nc(CSc3nnnn3-c3ccccc3)cc(=O)[nH]2)cc1`, the inhibition was 46.6% (active).

In the case of `C=CCN1C(=O)[C@@H](CC(=O)N2CCN(C(=O)c3ccco3)CC2)[C@]2(C(=O)OC)CCCCC=C12`, the inhibition was 7.73% (inactive).

For `CCOC(=O)[C@]12CCCC=C1N(Cc1ccc(OC)cc1)C(=O)[C@@H]2CC(=O)N1CCOCC1`, the inhibition is -1.51% (inactive).

For `Nn1c(SCC(=O)Nc2ccc(S(N)(=O)=O)cc2)nnc1-c1n[nH]c2c1CCC2`, the inhibition was 3.81% (inactive).

As for `COC(=O)CSc1ncnc2c1cnn2-c1ccc(C)cc1C`, the inhibition was -5.94% (inactive).

Turning to `CC(C)(C)c1ccc(S(=O)(=O)NCC2CCN(C(=O)C(=O)c3cc4ccccc4o3)CC2)cc1`, the inhibition is 9.84% (inactive).

As for `C=CCN1C(=O)[C@H](CC(=O)NCCCN2CCCC2=O)[C@@]2(C(=O)OCC)CCCC=C12`, the inhibition is 1.48% (inactive).

As to `COC(=O)C1=C(C)N(Cc2ccc(C(F)(F)F)cc2)C(=NCc2ccccc2)NC1c1ccccc1C(F)(F)F` (stereo unspecified), the inhibition is 1.95% (inactive).

Consider `CC(C)(C)n1nc(C2CC2)c(Br)c1NC(=O)c1ccccc1F`, for which the inhibition was 2.68% (inactive).

For `CCOC(=O)N1C(=O)C[C@](Sc2ccc(C)cc2)(C(=O)OC)[C@H]1c1ccccc1`, the inhibition is -2.71% (inactive).

Consider `O=S1(=O)CC(N2CCN(CCO)CC2)CN1Cc1cn(Cc2cccc(Cl)c2)nn1` (stereo unspecified), for which the inhibition is 1.81% (inactive).

For `COc1cc(NS(=O)(=O)c2ccc(NC(=S)NC(=O)c3ccccc3)cc2)nc(OC)n1`, the inhibition is 24.5% (inactive).

With `C=CCN(C)CC#Cc1ccccc1`, the inhibition was -0.11% (inactive).

Take `NS(=O)(=O)c1ccc(NC(=S)NNC(=O)c2cccs2)cc1`: the inhibition is -2.42% (inactive).

Regarding `CCC(CC)C(=O)Nc1ccc(S(=O)(=O)Nc2nccs2)cc1`, the inhibition is 3.15% (inactive).

With `O=C(CSc1nnc(-c2ccncc2)n1-c1ccc(Cl)cc1)Nc1ccc(C(=O)O)cc1`, the inhibition is 3.19% (inactive).

For `N#CC1(NC(=O)COC(=O)Cc2n[nH]c(=O)c3ccccc23)CCCCC1`, the inhibition is -1.83% (inactive).

Regarding `N#CCC[C@H]1CC[C@]2(CCCN(Cc3ccc(Cl)cc3)C2)O1`, the inhibition was 1.52% (inactive).

On to `Cc1cc(C)cc(NC(=O)N2CCC(N(C)CCC(C)C)CC2)c1`, for which the inhibition was 3.3% (inactive).

As to `COC(=O)[C@H](C(C)C)N1CCc2nnn(Cc3ccc(C)cc3)c2-c2ccccc2S1(=O)=O`, the inhibition is -0.02% (inactive).

Turning to `Nc1nc(CSc2nnnn2-c2ccccc2)nc(Nc2ccccc2)n1`, the inhibition is 7.48% (inactive).

With `Cc1ccccc1C(=O)N[C@H](C(=O)N1CCC[C@H]1C(=O)NCc1ccccc1)C(C)C`, the inhibition was 0.37% (inactive).

For the compound `COc1cccc(-c2nn(-c3ccccc3)cc2/C=C(\C#N)C(=O)NCCCn2ccnc2)c1`, the inhibition is 4.33% (inactive).

`Cc1ccc(OCCCC(=O)Nc2ccc(S(=O)(=O)Nc3cc(C)nc(C)n3)cc2)cc1`: the inhibition was 24.9% (inactive).

As to `O=C(CSc1nc2ccccc2s1)N=Nc1c(O)[nH]c2ccccc12`, the inhibition was 10.6% (inactive).

As for `O=C(NCC1CCCO1)/C(=C/c1ccc(Cl)cc1)NC(=O)c1ccccc1` (stereo unspecified), the inhibition is -2.17% (inactive).

As to `COc1ccc(C(C)(NC(C)=O)c2nc(-c3ccc(S(C)(=O)=O)cc3)cs2)cc1` (stereo unspecified), the inhibition is -0.32% (inactive).

With `CCOC(=O)[C@]12CCCCC/C=C\1N(Cc1ccc(OC)cc1)C(=O)[C@H]2CC(=O)NCCCN1CCCC1=O`, the inhibition was 0.52% (inactive).

Consider `COc1ccc(S(=O)(=O)/N=C2\C=C(NS(=O)(=O)c3ccccc3)C(=O)c3ccccc32)cc1`, for which the inhibition is 63.6% (active).

`COc1ccc(NS(=O)(=O)c2ccc(C(=O)Nc3c(C)n(C)n(-c4ccccc4)c3=O)cc2)cc1`: the inhibition was 10.7% (inactive).

As to `Cc1cccc(C(=O)NC(=S)N2CCN(c3ccc([N+](=O)[O-])cc3)CC2)c1`, the inhibition is 1.75% (inactive).

On to `Cc1ccc(S(=O)(=O)NC(=O)COc2ccccc2C)cc1`, for which the inhibition was 1.07% (inactive).

For the compound `CCCS(=O)(=O)Nc1c(C(=O)O)[nH]c2ccccc12`, the inhibition is 0.99% (inactive).

`C=CCSc1nnc2c(n1)-c1cccc3cccc-2c13`: the inhibition was 7.81% (inactive).

For `Cc1ccc(S(=O)(=O)NCCC(c2ccccc2)c2ccccc2)cc1C(=O)O`, the inhibition is 42.4% (active).

For `CCOC(=O)c1c(NC(=O)C2CC=CCC2C(=O)O)sc(C)c1CC` (stereo unspecified), the inhibition is 34.6% (active).

For the compound `CC1(C(=O)NS(=O)(=O)c2cccs2)CCN1C(=O)Cc1ccc(-c2ccccc2)cc1` (stereo unspecified), the inhibition was 40.2% (active).

For the compound `COc1ccc(C(C(=O)NCc2ccccc2)n2c(=O)c(-c3ccccc3)nc3ccccc32)cc1` (stereo unspecified), the inhibition was 7.82% (inactive).

In the case of `Cc1noc(NS(=O)(=O)c2ccc(NC(=O)c3oc4ccc(F)cc4c3C)cc2)c1C`, the inhibition is 75.7% (active).

With `CC(=O)c1ccc(Nc2nc(C(N)c3ccccc3Cl)cs2)cc1` (stereo unspecified), the inhibition was 2.58% (inactive).

For the compound `COc1ccc(/C=C/C(=O)c2ccc(NS(=O)(=O)c3ccc(C)cc3)cc2)cc1O`, the inhibition was 43% (active).

Regarding `CC(=O)c1ccc(NC(=O)c2cc(-c3cccs3)on2)cc1`, the inhibition was -1.84% (inactive).

Regarding `CC(C)N1CCCCC(NC(=O)C(C)(C)C)C1=O` (stereo unspecified), the inhibition is 0.73% (inactive).

For the compound `COc1ccccc1C1CC(=O)n2c(nc(-c3ccccc3)c2-c2ccccc2)S1` (stereo unspecified), the inhibition was 9.44% (inactive).

Consider `O=C(O)c1ccc(N=NN2CCOCC2)cc1`, for which the inhibition is 3% (inactive).

As for `CCN(CC)C(=O)CC[C@H]1CC[C@]2(CCCN(Cc3ccc(Cl)cc3)C2)O1`, the inhibition is -2.21% (inactive).

In the case of `CCc1nn(CCCC(=O)NC(C)c2ccccc2)c(=O)c2cc3occc3n12` (stereo unspecified), the inhibition was -1.26% (inactive).

Consider `Cc1ccc(C(C)C)c(OCCSc2nc3ccccc3n2CC(=O)O)c1`, for which the inhibition is 40.7% (active).

`Cc1cc(N2C(=O)C(O)=C(C(=O)c3ccc(C)o3)C2c2ccc(OCc3ccccc3)cc2)no1` (stereo unspecified): the inhibition is 49.3% (active).

For `C[C@@H]1ON(C)[C@H]2C[C@H]3c4[nH]c5cccc(-c6ccc7c(c6)OCO7)c5c4CCN3C[C@@H]12`, the inhibition was 6.14% (inactive).

On to `COP(=O)(O)CNC(=O)OCc1ccccc1`, for which the inhibition was 3.7% (inactive).

As to `COc1ccc(C2CC=C(C(=O)O)C(c3ccccc3F)N2S(=O)(=O)c2ccc(C)cc2)cc1OC` (stereo unspecified), the inhibition was 24.2% (inactive).

For the compound `O=c1ccc2cc(S(=O)(=O)Nc3ccccc3F)ccc2o1`, the inhibition is -1.01% (inactive).

`Cc1ccc(-n2c(SCC(=O)Nc3ccc4c(c3)OCO4)nnc2-c2ccccn2)cc1`: the inhibition is -1.61% (inactive).

For `CC(=O)OCCN1CCCC12CCC(c1ccccc1)CC2` (stereo unspecified), the inhibition was 2.02% (inactive).

Consider `CC(C)(C)c1ccc(CSc2nnc(-c3cccs3)o2)cc1`, for which the inhibition is -0.86% (inactive).

In the case of `Cc1ccc(-n2c(SCC(=O)Nc3ccc(S(=O)(=O)Nc4nccs4)cc3)nnc2-c2ccccn2)cc1`, the inhibition was 69.8% (active).

Take `COC(=O)c1cc(S(=O)(=O)N2CCN(c3ccccc3C)CC2)cn1C`: the inhibition was 1.46% (inactive).

Turning to `N#Cc1c(-c2ccccc2)nc(SCc2cccc(C(F)(F)F)c2)[nH]c1=O`, the inhibition is 91.1% (active).

With `N#Cc1ccc(C(C(=O)NCc2ccccc2)n2c(=O)c(-c3ccco3)nc3ccccc32)cc1` (stereo unspecified), the inhibition was 38.9% (active).

Consider `O=C(NCc1ccco1)C1CCCN(S(=O)(=O)c2ccc(Cl)s2)C1` (stereo unspecified), for which the inhibition was -0.27% (inactive).

In the case of `COC(=O)C1=C(C(=O)OC)C2C=C(C(C)C)C1C(=O)C2(C)O` (stereo unspecified), the inhibition is 2.51% (inactive).

Consider `CC(=O)Nc1ccc(S(=O)(=O)Nc2nc(-c3ccc(C(C)(C)C)cc3)cs2)cc1`, for which the inhibition is 66.5% (active).

With `COc1ccc(C(CNC(=O)c2cccc(NS(=O)(=O)c3ccc(C)c(F)c3)c2)N2CCCC2)cc1` (stereo unspecified), the inhibition was 2.37% (inactive).

With `C/C(CC(=O)N1CCN(C=O)CC1)=N\NC(=O)c1ccc(Br)cc1`, the inhibition is 0.43% (inactive).

`COc1ccc(CN2C(=O)C(C)S/C2=N/N=C/c2ccco2)cc1` (stereo unspecified): the inhibition was 0.84% (inactive).

On to `Clc1ccccc1CSc1nnc(-c2ccco2)c(-c2ccco2)n1`, for which the inhibition is 54.8% (active).

For the compound `CC(=O)C1(C(=O)Nc2nccs2)CC(c2ccccc2C(F)(F)F)=NO1` (stereo unspecified), the inhibition is 2.46% (inactive).

`CC(=O)Oc1c(C(=O)c2nnc(C)o2)c(=O)n(Cc2ccccc2)c2ccccc12`: the inhibition is 2.47% (inactive).

Regarding `O=C(C(=O)N1CCC(c2ccccc2)CC1)c1ccccc1`, the inhibition was 1.3% (inactive).
